Among the data in the supplement of paper PMC10849652 are log2 fold change values, retold here.

Of roughly 8,800 targets only a part is listed; those with a hit were picked by preference. About 0.5% of all pairs of compound and target were hits.

Chain of UniProt P35749 (P35749 whole entry, looked up): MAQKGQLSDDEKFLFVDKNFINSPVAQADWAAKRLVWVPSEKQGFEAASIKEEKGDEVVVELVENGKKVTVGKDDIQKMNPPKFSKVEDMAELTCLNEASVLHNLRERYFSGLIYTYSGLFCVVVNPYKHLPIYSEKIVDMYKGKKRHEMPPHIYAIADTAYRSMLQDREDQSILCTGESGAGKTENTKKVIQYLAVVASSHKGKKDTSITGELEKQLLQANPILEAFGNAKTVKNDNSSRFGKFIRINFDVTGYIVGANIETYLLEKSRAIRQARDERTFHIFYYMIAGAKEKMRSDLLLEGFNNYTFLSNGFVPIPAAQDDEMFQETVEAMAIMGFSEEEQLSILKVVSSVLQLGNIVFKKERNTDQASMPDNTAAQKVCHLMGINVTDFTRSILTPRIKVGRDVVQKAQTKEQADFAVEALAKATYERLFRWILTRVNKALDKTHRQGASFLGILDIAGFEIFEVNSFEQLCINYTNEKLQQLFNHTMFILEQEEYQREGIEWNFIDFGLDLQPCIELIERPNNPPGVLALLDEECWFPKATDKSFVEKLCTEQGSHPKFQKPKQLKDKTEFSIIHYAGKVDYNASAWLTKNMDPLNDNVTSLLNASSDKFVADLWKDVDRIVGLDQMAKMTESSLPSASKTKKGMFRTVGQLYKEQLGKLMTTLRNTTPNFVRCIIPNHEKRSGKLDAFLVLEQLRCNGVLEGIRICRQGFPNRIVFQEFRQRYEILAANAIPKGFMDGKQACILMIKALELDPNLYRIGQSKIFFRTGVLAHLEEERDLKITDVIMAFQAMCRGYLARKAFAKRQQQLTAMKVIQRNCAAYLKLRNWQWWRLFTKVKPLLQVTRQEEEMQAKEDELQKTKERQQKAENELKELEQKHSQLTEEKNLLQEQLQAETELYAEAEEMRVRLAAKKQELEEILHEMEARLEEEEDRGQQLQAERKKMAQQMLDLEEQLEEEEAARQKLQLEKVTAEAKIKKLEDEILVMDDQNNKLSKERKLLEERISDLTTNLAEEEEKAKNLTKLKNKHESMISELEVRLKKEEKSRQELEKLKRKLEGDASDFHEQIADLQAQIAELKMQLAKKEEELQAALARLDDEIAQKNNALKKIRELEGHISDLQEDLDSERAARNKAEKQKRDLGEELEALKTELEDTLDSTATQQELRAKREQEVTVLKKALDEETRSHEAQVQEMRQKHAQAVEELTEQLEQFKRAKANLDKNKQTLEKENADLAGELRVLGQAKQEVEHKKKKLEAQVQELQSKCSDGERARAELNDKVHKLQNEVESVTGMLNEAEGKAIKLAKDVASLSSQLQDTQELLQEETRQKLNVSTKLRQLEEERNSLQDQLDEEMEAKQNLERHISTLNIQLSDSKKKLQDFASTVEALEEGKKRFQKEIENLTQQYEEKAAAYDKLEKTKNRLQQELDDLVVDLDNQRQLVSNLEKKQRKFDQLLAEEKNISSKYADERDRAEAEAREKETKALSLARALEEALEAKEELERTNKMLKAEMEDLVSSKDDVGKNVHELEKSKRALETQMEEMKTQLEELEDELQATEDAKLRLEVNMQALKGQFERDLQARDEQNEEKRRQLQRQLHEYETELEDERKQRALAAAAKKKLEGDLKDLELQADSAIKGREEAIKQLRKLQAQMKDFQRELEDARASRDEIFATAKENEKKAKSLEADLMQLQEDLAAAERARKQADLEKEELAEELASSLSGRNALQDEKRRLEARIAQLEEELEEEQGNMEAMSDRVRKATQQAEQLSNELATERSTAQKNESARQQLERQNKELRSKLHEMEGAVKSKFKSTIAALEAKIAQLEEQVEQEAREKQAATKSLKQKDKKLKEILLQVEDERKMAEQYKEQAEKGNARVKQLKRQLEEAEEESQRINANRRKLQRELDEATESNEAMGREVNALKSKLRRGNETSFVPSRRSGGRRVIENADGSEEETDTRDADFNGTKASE
Chain of UniProt P00480 (P00480 whole entry, looked up): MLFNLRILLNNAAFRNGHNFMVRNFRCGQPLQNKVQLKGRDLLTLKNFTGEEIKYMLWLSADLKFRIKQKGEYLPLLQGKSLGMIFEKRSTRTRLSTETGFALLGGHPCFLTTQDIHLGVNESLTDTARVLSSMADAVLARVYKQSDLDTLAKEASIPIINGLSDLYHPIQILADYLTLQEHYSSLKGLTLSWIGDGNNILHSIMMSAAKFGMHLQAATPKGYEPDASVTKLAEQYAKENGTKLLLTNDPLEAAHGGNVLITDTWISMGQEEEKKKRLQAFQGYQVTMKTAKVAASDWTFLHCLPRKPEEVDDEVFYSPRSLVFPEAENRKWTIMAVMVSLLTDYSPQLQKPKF
Chain of UniProt Q9Y5A7 (Q9Y5A7 whole entry, looked up): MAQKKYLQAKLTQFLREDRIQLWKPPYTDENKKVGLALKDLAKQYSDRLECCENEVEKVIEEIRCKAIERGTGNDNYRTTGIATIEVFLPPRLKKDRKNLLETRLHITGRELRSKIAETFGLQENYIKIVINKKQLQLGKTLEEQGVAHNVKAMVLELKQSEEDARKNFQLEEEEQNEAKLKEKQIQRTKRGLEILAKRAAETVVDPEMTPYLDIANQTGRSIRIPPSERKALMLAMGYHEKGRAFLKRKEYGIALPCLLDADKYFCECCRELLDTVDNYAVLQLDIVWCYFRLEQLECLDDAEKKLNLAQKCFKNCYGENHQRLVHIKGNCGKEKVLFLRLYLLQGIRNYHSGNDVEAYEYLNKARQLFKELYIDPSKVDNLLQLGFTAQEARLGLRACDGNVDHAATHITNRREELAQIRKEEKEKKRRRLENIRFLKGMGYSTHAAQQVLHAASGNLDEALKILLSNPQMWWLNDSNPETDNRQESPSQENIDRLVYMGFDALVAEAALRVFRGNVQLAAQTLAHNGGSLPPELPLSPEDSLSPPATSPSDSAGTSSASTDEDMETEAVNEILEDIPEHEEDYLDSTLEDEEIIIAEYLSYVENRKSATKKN
Chain of UniProt Q5VZE5 (Q5VZE5 whole entry, looked up): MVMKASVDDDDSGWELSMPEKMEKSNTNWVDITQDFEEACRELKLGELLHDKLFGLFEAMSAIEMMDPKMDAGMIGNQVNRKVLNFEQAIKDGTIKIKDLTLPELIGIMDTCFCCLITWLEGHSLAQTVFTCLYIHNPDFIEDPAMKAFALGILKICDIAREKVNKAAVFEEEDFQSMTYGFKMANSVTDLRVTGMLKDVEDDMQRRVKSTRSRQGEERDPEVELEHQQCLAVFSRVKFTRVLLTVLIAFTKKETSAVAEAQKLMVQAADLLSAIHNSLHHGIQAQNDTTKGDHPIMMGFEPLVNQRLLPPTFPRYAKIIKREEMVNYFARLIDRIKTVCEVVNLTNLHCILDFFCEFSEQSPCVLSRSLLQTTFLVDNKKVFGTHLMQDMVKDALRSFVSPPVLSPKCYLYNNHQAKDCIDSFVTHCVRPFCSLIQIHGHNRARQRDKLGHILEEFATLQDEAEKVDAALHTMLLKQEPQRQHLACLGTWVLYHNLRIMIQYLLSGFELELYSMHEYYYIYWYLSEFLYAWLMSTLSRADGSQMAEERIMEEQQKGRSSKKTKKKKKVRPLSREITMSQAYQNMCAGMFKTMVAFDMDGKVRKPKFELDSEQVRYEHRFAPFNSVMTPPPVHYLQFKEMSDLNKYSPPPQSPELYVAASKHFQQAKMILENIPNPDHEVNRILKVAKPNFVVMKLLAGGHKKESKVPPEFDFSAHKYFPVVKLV
Chain of UniProt P49757 (P49757 whole entry, looked up): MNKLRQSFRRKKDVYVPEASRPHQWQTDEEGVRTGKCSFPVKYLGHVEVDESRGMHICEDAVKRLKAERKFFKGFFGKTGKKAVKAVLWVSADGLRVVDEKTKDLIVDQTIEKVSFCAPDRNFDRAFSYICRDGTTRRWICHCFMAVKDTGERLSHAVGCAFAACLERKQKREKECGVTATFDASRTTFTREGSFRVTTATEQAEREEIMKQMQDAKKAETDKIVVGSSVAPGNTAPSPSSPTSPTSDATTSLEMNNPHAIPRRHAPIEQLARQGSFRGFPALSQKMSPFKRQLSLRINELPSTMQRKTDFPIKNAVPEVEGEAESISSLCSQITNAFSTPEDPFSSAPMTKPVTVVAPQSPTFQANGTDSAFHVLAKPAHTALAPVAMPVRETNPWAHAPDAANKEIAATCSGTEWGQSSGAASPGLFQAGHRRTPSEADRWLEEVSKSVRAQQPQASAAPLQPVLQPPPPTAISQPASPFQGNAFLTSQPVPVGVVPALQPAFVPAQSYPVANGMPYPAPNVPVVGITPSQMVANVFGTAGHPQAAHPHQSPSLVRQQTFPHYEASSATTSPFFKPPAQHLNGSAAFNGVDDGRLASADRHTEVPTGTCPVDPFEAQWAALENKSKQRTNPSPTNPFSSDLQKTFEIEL
Chain of UniProt Q9UHQ1 (Q9UHQ1 whole entry, looked up): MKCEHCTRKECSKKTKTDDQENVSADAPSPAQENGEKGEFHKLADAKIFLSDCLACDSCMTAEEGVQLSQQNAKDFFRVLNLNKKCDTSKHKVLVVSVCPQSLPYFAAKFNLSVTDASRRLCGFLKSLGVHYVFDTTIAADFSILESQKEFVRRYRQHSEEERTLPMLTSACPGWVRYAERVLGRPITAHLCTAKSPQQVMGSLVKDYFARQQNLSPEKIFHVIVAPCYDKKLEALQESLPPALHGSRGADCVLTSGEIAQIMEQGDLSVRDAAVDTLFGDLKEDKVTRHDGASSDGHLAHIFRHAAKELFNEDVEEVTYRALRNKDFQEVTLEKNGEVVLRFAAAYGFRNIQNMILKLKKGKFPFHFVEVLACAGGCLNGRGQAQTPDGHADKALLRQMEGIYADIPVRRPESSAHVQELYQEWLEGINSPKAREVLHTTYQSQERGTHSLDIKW
Chain of UniProt Q9BPZ3 (Q9BPZ3 whole entry, looked up): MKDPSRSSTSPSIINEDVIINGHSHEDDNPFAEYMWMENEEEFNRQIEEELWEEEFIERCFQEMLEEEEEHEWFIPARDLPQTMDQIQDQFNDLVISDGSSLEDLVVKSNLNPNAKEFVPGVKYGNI
Chain of UniProt Q15843 (Q15843 whole entry, looked up): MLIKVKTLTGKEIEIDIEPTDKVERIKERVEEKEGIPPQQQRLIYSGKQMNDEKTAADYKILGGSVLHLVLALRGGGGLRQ

Compound in the first test: CS(=O)(=O)N1CCN(Cc2cc3nc(-c4cccc5[nH]ncc45)nc(N4CCOCC4)c3s2)CC1 [pictilisib]
Briefly: log2 fold change, soluble protein after heating vs DMSO (PISA); higher = thermal stabilisation; K562 lysate, 10 uM; active = over 0.2 and 3.5 SD of the protein, either way, in both replicates (recomputed). The gist of the method:
(§1)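 Log-two fold change in thermal stability relative to solvent controls is reported from duplicates. For each sample, crude K562 extract from dounce-homogenised pellets in PBS pH 7.4 with 1 mM MgCl2, at 1 mg/mL protein, was treated with 10 μM compound for 30 min. Aliquots heated for 3 min across 48°C-58°C were pooled, brought to 0.5% NP-40 at 4°C and cleared at 21,000xg for 90 min. The supernatant was quantified by TMTpro 16plex LC-MS/MS with channel sums equalised.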
Take PARD3 (UniProt Q8TEW0): the log2 fold change is -0.155 (inactive).

As to NPM3 (UniProt O75607), the log2 fold change was 0.053 (inactive).

On to NCK1 (UniProt P16333), for which the log2 fold change was 0 (inactive).

For MYOM1 (UniProt P52179), the log2 fold change was 0.009 (inactive).

Regarding OCRL (UniProt Q01968), the log2 fold change was -0.029 (inactive).

With NUP188 (UniProt Q5SRE5), the log2 fold change was -0.04 (inactive).

For NDUFS1 isoform 2 (UniProt P28331), the log2 fold change was -0.014 (inactive).

Consider NOB1 (UniProt Q9ULX3), for which the log2 fold change is 0.01 (inactive).

As to NUMB (UniProt P49757), the log2 fold change is 0.023 (inactive).

Regarding PAIP2 (UniProt Q9BPZ3), the log2 fold change was -0.036 (inactive).

Take NEDD8 (UniProt Q15843): the log2 fold change was 0.028 (inactive).

NLRP2 (UniProt Q9NX02): the log2 fold change was -0.025 (inactive).

Consider NAA35 (UniProt Q5VZE5), for which the log2 fold change was 0.032 (inactive).

For the target NCAPD2 (UniProt Q15021), the log2 fold change is 0.001 (inactive).

Turning to PBK (UniProt Q96KB5), the log2 fold change is -0.011 (inactive).

In the case of PAFAH1B3 (UniProt Q15102), the log2 fold change was -0.024 (inactive).

As for PAK4 (UniProt O96013), the log2 fold change is 0.139 (inactive).

In the case of MTA1 (UniProt Q13330), the log2 fold change was 0 (inactive).

As to PAN2 isoform 2 (UniProt Q504Q3), the log2 fold change was 0.045 (inactive).

OSBPL6 isoform 5 (UniProt Q9BZF3): the log2 fold change is 0.008 (inactive).

Regarding PARP14 (UniProt Q460N5), the log2 fold change was -0.057 (inactive).

Take PAK1 (UniProt Q13153): the log2 fold change was -0.034 (inactive).

As for NIPBL (UniProt Q6KC79), the log2 fold change is -0.081 (inactive).

Turning to NEK7 (UniProt Q8TDX7), the log2 fold change is -0.018 (inactive).

Turning to NCKAP1L (UniProt P55160), the log2 fold change is 0 (inactive).

For MYH11 isoform 2 (UniProt P35749), the log2 fold change is -0.002 (inactive).

Take OTC (UniProt P00480): the log2 fold change was -0.026 (inactive).

Take NUB1 (UniProt Q9Y5A7): the log2 fold change is -0.022 (inactive).

As for NARF (UniProt Q9UHQ1), the log2 fold change was 0.01 (inactive).

NEK9 (UniProt Q8TD19): the log2 fold change is 0.039 (inactive).

Consider NMRAL1 (UniProt Q9HBL8), for which the log2 fold change is 0.105 (inactive).

Turning to NCAPD3 (UniProt P42695), the log2 fold change was -0.009 (inactive).

As to MT-ND1 (UniProt P03886), the log2 fold change was -0.03 (inactive).

Turning to MTA3 (UniProt Q9BTC8), the log2 fold change was 0.026 (inactive).

In the case of NIFK (UniProt Q9BYG3), the log2 fold change was -0.019 (inactive).

Compound in the next test: C[C@@H](Oc1cc(-c2cnn(C3CCNCC3)c2)cnc1N)c1c(Cl)ccc(F)c1Cl [crizotinib]
The description is as above. The gist of the method:
as §1
With PARD3 (UniProt Q8TEW0), the log2 fold change is -0.096 (inactive).

For the target NPM3 (UniProt O75607), the log2 fold change was -0.02 (inactive).

In the case of NCK1 (UniProt P16333), the log2 fold change was -0.024 (inactive).

MYOM1 (UniProt P52179): the log2 fold change was 0.054 (inactive).

For OCRL (UniProt Q01968), the log2 fold change was -0.047 (inactive).

As for NUP188 (UniProt Q5SRE5), the log2 fold change is -0.05 (inactive).

With NDUFS1 isoform 2 (UniProt P28331), the log2 fold change was 0.034 (inactive).

In the case of NOB1 (UniProt Q9ULX3), the log2 fold change was -0.019 (inactive).

Take NUMB (UniProt P49757): the log2 fold change is 0.02 (inactive).

Take PAIP2 (UniProt Q9BPZ3): the log2 fold change was 0.021 (inactive).

As for NEDD8 (UniProt Q15843), the log2 fold change was 0.041 (inactive).

Take NLRP2 (UniProt Q9NX02): the log2 fold change was -0.029 (inactive).

Consider NAA35 (UniProt Q5VZE5), for which the log2 fold change was -0.031 (inactive).

As to NCAPD2 (UniProt Q15021), the log2 fold change was -0.049 (inactive).

PBK (UniProt Q96KB5): the log2 fold change was -0.005 (inactive).

For the target PAFAH1B3 (UniProt Q15102), the log2 fold change is -0.01 (inactive).

Turning to PAK4 (UniProt O96013), the log2 fold change was 0.037 (inactive).

Take MTA1 (UniProt Q13330): the log2 fold change is -0.008 (inactive).

With PAN2 isoform 2 (UniProt Q504Q3), the log2 fold change is -0.085 (inactive).

Take OSBPL6 isoform 5 (UniProt Q9BZF3): the log2 fold change is 0.367 (active).

On to PARP14 (UniProt Q460N5), for which the log2 fold change was -0.154 (inactive).

Take PAK1 (UniProt Q13153): the log2 fold change is 0.019 (inactive).

Take NIPBL (UniProt Q6KC79): the log2 fold change was -0.034 (inactive).

As to NEK7 (UniProt Q8TDX7), the log2 fold change is -0.045 (inactive).

Take NCKAP1L (UniProt P55160): the log2 fold change was -0.061 (inactive).

Take MYH11 isoform 2 (UniProt P35749): the log2 fold change is 0.054 (inactive).

With OTC (UniProt P00480), the log2 fold change was -0.273 (inactive).

As to NUB1 (UniProt Q9Y5A7), the log2 fold change was 0.012 (inactive).

For NARF (UniProt Q9UHQ1), the log2 fold change is 0.032 (inactive).

NEK9 (UniProt Q8TD19): the log2 fold change is 0.057 (inactive).

With NMRAL1 (UniProt Q9HBL8), the log2 fold change is -0.017 (inactive).

Take NCAPD3 (UniProt P42695): the log2 fold change was -0.065 (inactive).

As for MT-ND1 (UniProt P03886), the log2 fold change is -0.062 (inactive).

Take MTA3 (UniProt Q9BTC8): the log2 fold change was -0.058 (inactive).

On to NIFK (UniProt Q9BYG3), for which the log2 fold change is -0.033 (inactive).

Compound in a further test: C[C@H](C1=CC=C(C=C1)C(=O)NC2=C3C=CNC3=NC=C2)N
Described as above. The essentials: as §1
Turning to PARD3 (UniProt Q8TEW0), the log2 fold change is 0.014 (inactive).

Take NPM3 (UniProt O75607): the log2 fold change was -0.201 (inactive).

Take NCK1 (UniProt P16333): the log2 fold change is 0.065 (inactive).

In the case of MYOM1 (UniProt P52179), the log2 fold change is -0.082 (inactive).

Turning to OCRL (UniProt Q01968), the log2 fold change is -0.029 (inactive).

For NUP188 (UniProt Q5SRE5), the log2 fold change is -0.024 (inactive).

Take NDUFS1 isoform 2 (UniProt P28331): the log2 fold change was 0.009 (inactive).

In the case of NOB1 (UniProt Q9ULX3), the log2 fold change is 0.283 (active).

Regarding NUMB (UniProt P49757), the log2 fold change is -0.057 (inactive).

For the target PAIP2 (UniProt Q9BPZ3), the log2 fold change was -0.008 (inactive).

Regarding NEDD8 (UniProt Q15843), the log2 fold change is 0.19 (inactive).

As to NLRP2 (UniProt Q9NX02), the log2 fold change is 0.091 (inactive).

Regarding NAA35 (UniProt Q5VZE5), the log2 fold change was 0.082 (inactive).

For the target NCAPD2 (UniProt Q15021), the log2 fold change was -0.003 (inactive).

With PBK (UniProt Q96KB5), the log2 fold change is 0.013 (inactive).

For PAFAH1B3 (UniProt Q15102), the log2 fold change was -0.016 (inactive).

Regarding PAK4 (UniProt O96013), the log2 fold change is 0.163 (inactive).

Turning to MTA1 (UniProt Q13330), the log2 fold change was 0.001 (inactive).

PAN2 isoform 2 (UniProt Q504Q3): the log2 fold change was 0.003 (inactive).

For OSBPL6 isoform 5 (UniProt Q9BZF3), the log2 fold change was -0.003 (inactive).

Consider PARP14 (UniProt Q460N5), for which the log2 fold change is 0.148 (inactive).

With PAK1 (UniProt Q13153), the log2 fold change is -0.117 (inactive).

On to NIPBL (UniProt Q6KC79), for which the log2 fold change is 0.039 (inactive).

As for NEK7 (UniProt Q8TDX7), the log2 fold change was -0.062 (inactive).

For NCKAP1L (UniProt P55160), the log2 fold change is -0.002 (inactive).

Regarding MYH11 isoform 2 (UniProt P35749), the log2 fold change was 0.279 (active).

For OTC (UniProt P00480), the log2 fold change is -4.33 (active).

On to NUB1 (UniProt Q9Y5A7), for which the log2 fold change was 0.009 (inactive).

Consider NARF (UniProt Q9UHQ1), for which the log2 fold change is 0.001 (inactive).

Consider NEK9 (UniProt Q8TD19), for which the log2 fold change was -0.092 (inactive).

Take NMRAL1 (UniProt Q9HBL8): the log2 fold change was 0.695 (active).

Consider NCAPD3 (UniProt P42695), for which the log2 fold change was -0.013 (inactive).

Consider MT-ND1 (UniProt P03886), for which the log2 fold change was -0.342 (active).

For the target MTA3 (UniProt Q9BTC8), the log2 fold change is -0.022 (inactive).

As to NIFK (UniProt Q9BYG3), the log2 fold change is -0.027 (inactive).
